PubChem BioAssay (NCATS)
“And” between values parts separate entries of the source, which are not always exact repeats. Equal entries are not always repeated. Values without a mark were called inactive. Inconclusive results are not listed. The source made the active and inactive calls. Unless noted, calls follow the shape of the dose curve; as a rule, active = well fitted inhibition curve with a large enough effect; inconclusive = small, poorly fitted or top-dose-only effect; inactive = flat fitted curve, though single readings scatter.

Legend:
[1] = qHTS drug screen for cell cycle checkpoint inhibitors in PARPi-resistant BRCA-mutant ovarian cancer cell lines. (AID 1963452; calls by dose curve); settings: PEO1/OlaR viability, CellTiter-Glo luminescence, 96 h
Outline: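 PEO1, PEO4 and PEO1/OlaR ovarian cancer cells, 600 per well, exposed 96 h at 37C to a dilution series. Viability read by CellTiter-Glo luminescence, normalized to DMSO and empty wells; activity summarized as Z-AUC.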

[2] = qHTS profiling for inhibitors of Plasmodium falciparum proliferation (AID 504749); also: nearly all actives have a fitted effect of over 60% in size;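 as to activity, negative = inhibition: 0% = DMSO vehicle and full inhibition = artemisinin control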; settings: P. falciparum in erythrocytes, SYBR Green DNA, 72 h
Outline: (§1)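 Quantitative HTS: compounds pinned into medium, infected erythrocytes added (0.3% parasitemia, 2.5% hematocrit), 72 h culture at 37 C under 5% CO2. Saponin/Triton lysis with SYBR Green I, overnight RT, then fluorescence read.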

3D7 = test: as above; settings: P. falciparum in erythrocytes, SYBR Green DNA, 72 h; series mostly up to 28.7 µM
Outline: as §1

7G8 = test: as above; settings: P. falciparum in erythrocytes, SYBR Green DNA, 72 h; series mostly up to 28.7 µM
Outline: as §1

[3] = at 12.8 µM (top of the series), parasite line A
[4] = at 12.8 µM (top of the series), parasite line B
[5] = at 28.7 µM (top of the series), parasite line A
[6] = at 28.7 µM (top of the series), parasite line B
Potency is read from the fitted curve at half-maximal effect.

With CC(=O)O[C@@]12CO[C@@H]1C[C@H](O)[C@@]1(C)C(=O)[C@H](O)C3=C(C)[C@@H](OC(=O)[C@H](O)[C@@H](NC(=O)OC(C)(C)C)c4ccccc4)C[C@@](O)([C@@H](OC(=O)c4ccccc4)[C@H]21)C3(C)C the Potency [1] was 0.0087 µM (active).

With C#CCN(C)Cc1ccccc1 the activity, negative = inhibition [2, 3] was 7.21% and the activity, negative = inhibition [2, 4] was -0.897%.

With CCCCN(CCCC)CC(O)c1cc(Cl)cc2c1-c1ccc(Cl)cc1/C2=C/c1ccc(Cl)cc1 (centres undefined) the Potency ([2]; parasite line A) was 0.0251 µM (active).

With CCN(CC)CCNC(=O)c1c(C)[nH]c(/C=C2\C(=O)Nc3ccc(F)cc32)c1C the Potency ([2]; parasite line A) was 6.31 µM (active).

For Cc1ncc(COP(=O)(O)O)c(C=O)c1O, the activity, negative = inhibition [2, 5] was -4.1%, the activity, negative = inhibition [2, 6] was 3.77% and the Potency (3D7) was “inactive”. The Potency (7G8) was “inactive”.

In the case of COc1cc(C(=O)N2CCOCC2)cc(OC)c1OC, the activity, negative = inhibition [2, 5] is reported as 13.6% and -1.06%, the activity, negative = inhibition [2, 6] is reported as 0.0617% and 7.6% and the Potency (3D7) is reported as “inactive”. The Potency (7G8) was “inactive”.

For CC(=O)Nc1ccc(/C=N/NC(N)=S)cc1, the activity, negative = inhibition [2, 5] was 9.12% and 9.39%, the activity, negative = inhibition [2, 6] was 6.45% and 8.83% and the Potency (3D7) was “inactive”. The Potency (7G8) was “inactive”.

With Oc1cn2c(n1)Nc1ccc(Cl)c(Cl)c1C2 the activity, negative = inhibition [2, 5] was 7.35%, the activity, negative = inhibition [2, 6] was -8.41% and the Potency (3D7) was “inactive”. The Potency (7G8) was “inactive”.

With CCCCN1CCCC[C@H]1C(=O)Nc1c(C)cccc1C the activity, negative = inhibition [2, 5] was 5.7%, the activity, negative = inhibition [2, 6] was 17.3% and the Potency (3D7) was “inactive”. The Potency (7G8) was “inactive”.

In the case of O=c1cc[nH]c(=S)[nH]1, the activity, negative = inhibition [2, 5] is reported as 1.45%, the activity, negative = inhibition [2, 6] is reported as 6.46% and the Potency (3D7) is reported as “inactive”. The Potency (7G8) was “inactive”.

For CCN(CC)CCNC(=O)c1cc(Cl)c(N)cc1OC, the activity, negative = inhibition [2, 5] was 11.7%, the activity, negative = inhibition [2, 6] was -3.16% and the Potency (3D7) was “inactive”. The Potency (7G8) was “inactive”.

For CC(=O)c1ccc2c(c1)N(CCCN(C)C)c1ccccc1S2, the activity, negative = inhibition [2, 3] was 7.32%, the activity, negative = inhibition [2, 4] was -24.3% and the Potency (3D7) was “inactive”. The Potency (7G8) was “inactive”.

In the case of COc1ccccc1O, the activity, negative = inhibition [2, 5] is reported as 6.24%, the activity, negative = inhibition [2, 6] is reported as 17.1% and the Potency (3D7) is reported as “inactive”. For the same compound, the Potency (7G8) was “inactive”.

For O=C(CCCN1CCN(c2ccccn2)CC1)c1ccc(F)cc1, the activity, negative = inhibition [2, 5] was -3.57%, the activity, negative = inhibition [2, 6] was 15.4% and the Potency (3D7) was “inactive”. For the same compound, the Potency (7G8) was “inactive”.

For CNCCC(Oc1ccc(C(F)(F)F)cc1)c1ccccc1 (centres undefined), the activity, negative = inhibition [2, 5] was -5.44%, the activity, negative = inhibition [2, 6] was -9.25% and the Potency (3D7) was “inactive”. The Potency (7G8) was 11.2 µM (active).

With CCOc1nc2cccc(C(=O)O)c2n1Cc1ccc(-c2ccccc2-c2nn[nH]n2)cc1 the activity, negative = inhibition [2, 5] was -6.01%, the activity, negative = inhibition [2, 6] was -13.6% and the Potency (3D7) was “inactive”. For the same compound, the Potency (7G8) was 8.91 µM (active).

For CC(=O)CCC(=O)O, the activity, negative = inhibition [2, 5] was 10.3%, the activity, negative = inhibition [2, 6] was -7.9% and the Potency (3D7) was “inactive”. The Potency (7G8) was “inactive”.

With CCCCOc1cc(C(=O)OCCN(CC)CC)ccc1N the activity, negative = inhibition [2, 3] was 8.11%, the activity, negative = inhibition [2, 4] was 4.89% and the Potency (3D7) was “inactive”. The Potency (7G8) was “inactive”.

With C[C@H](N)[C@H](O)c1cccc(O)c1 the activity, negative = inhibition [2, 3] was 4.05%, the activity, negative = inhibition [2, 4] was -0.641% and the Potency (3D7) was “inactive”. The Potency (7G8) was “inactive”.

In the case of C[C@](N)(Cc1ccc(O)cc1)C(=O)O, the activity, negative = inhibition [2, 5] is reported as 4.44%, the activity, negative = inhibition [2, 6] is reported as 11.9% and the Potency (3D7) is reported as “inactive”. For the same compound, the Potency (7G8) was “inactive”.

With CCC(=O)Nc1ccc(O)cc1 the activity, negative = inhibition [2, 5] was 11.9%, the activity, negative = inhibition [2, 6] was -3.83% and the Potency (3D7) was “inactive”. For the same compound, the Potency (7G8) was “inactive”.

For COc1cc2[nH]c(=O)[nH]c(=O)c2cc1OC, the activity, negative = inhibition [2, 3] was -1.12%, the activity, negative = inhibition [2, 4] was -2.32% and the Potency (3D7) was “inactive”. For the same compound, the Potency (7G8) was “inactive”.

With O=C(Oc1ccccc1C(=O)O)c1ccccc1O the activity, negative = inhibition [2, 5] was 0.597%, the activity, negative = inhibition [2, 6] was 10.5% and the Potency (3D7) was “inactive”. The Potency (7G8) was “inactive”.

In the case of CCCCCCCCCCCCCCCCCCOCC(O)CO (centres undefined), the activity, negative = inhibition [2, 5] is reported as 11.2%, the activity, negative = inhibition [2, 6] is reported as 11.4% and the Potency (3D7) is reported as “inactive”. The Potency (7G8) was “inactive”.

With CCOC(CN1CCN(CC(C)C(=O)c2ccccc2)CC1)c1ccccc1 (centres undefined) the activity, negative = inhibition [2, 5] was 2.77%, the activity, negative = inhibition [2, 6] was 3.94% and the Potency (3D7) was “inactive”. For the same compound, the Potency (7G8) was 11.2 µM (active).

For OCC(O)CN1CCN(c2ccccc2)CC1 (centres undefined), the activity, negative = inhibition [2, 5] was 5.92%, the activity, negative = inhibition [2, 6] was 10.4% and the Potency (3D7) was “inactive”. For the same compound, the Potency (7G8) was “inactive”.

In the case of CC1(C)OC(=O)NC1=O, the activity, negative = inhibition [2, 5] is reported as 17.2%, the activity, negative = inhibition [2, 6] is reported as 21.8% and the Potency (3D7) is reported as “inactive”. For the same compound, the Potency (7G8) was “inactive”.

In the case of Oc1cccc(O)c1, the activity, negative = inhibition [2, 5] is reported as 9.04%, the activity, negative = inhibition [2, 6] is reported as 15.9% and the Potency (3D7) is reported as “inactive”. For the same compound, the Potency (7G8) was “inactive”.

In the case of CCOC(=O)[C@H](CCc1ccccc1)N[C@@H](C)C(=O)N1C(=O)N(C)C[C@H]1C(=O)O, the activity, negative = inhibition [2, 5] is reported as 8.56%, the activity, negative = inhibition [2, 6] is reported as 16.1% and the Potency (3D7) is reported as “inactive”. For the same compound, the Potency (7G8) was “inactive”.

For O=S(=O)(O)NC1CCCCC1, the activity, negative = inhibition [2, 5] was 2.07%, the activity, negative = inhibition [2, 6] was 5.79% and the Potency (3D7) was “inactive”. For the same compound, the Potency (7G8) was “inactive”.
